# In PubChem BioAssay AID488969 (Vanderbilt High Throughput Screening Facility, 2010):
# Whole data set: some 110,000 compounds, median “z-score” near -0.1, cut for the highest 2% near 2. Shown is part of a subset that was picked to be rich in the highest values. The source made the active and inactive calls.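 How the source made its calls: active means z-score in the third read window above 3 or below -3; inactive means the rest.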
# Target: Metabotropic glutamate receptor 8 (Rattus norvegicus) (UniProt P70579)
# Sequence (P70579 whole entry, looked up): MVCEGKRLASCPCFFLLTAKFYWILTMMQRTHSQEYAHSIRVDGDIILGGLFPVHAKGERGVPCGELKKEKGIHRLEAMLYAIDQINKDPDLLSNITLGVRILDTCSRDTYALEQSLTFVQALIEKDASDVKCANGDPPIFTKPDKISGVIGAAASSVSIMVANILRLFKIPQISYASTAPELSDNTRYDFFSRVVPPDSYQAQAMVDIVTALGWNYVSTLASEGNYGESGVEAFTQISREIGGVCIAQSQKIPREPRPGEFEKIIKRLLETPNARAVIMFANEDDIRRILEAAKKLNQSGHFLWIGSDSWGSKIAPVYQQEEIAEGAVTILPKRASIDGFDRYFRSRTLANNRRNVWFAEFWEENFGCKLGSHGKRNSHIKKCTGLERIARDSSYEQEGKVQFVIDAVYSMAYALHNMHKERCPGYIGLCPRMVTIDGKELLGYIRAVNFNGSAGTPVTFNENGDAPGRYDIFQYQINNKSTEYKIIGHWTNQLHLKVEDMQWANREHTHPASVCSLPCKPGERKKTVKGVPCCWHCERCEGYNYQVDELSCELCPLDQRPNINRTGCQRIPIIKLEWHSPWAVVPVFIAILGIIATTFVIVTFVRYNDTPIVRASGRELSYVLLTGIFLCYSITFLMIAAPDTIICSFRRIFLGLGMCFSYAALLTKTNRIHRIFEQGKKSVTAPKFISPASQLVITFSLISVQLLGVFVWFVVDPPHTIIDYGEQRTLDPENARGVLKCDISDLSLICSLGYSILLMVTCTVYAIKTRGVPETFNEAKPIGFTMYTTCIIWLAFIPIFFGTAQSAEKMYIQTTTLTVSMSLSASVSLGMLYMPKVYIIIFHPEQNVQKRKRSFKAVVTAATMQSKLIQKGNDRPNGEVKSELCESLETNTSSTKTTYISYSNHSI
# Assay: mGluR8 Gi/Go-coupled signaling modulation – cell-based, rat, thallium flux, HTS, primary screen (AID 488969)
# Conditions: HEK293 rat mGluR8, GIRK (G protein-gated inwardly rectifying potassium channel) thallium flux, FluoZin2; at 10 µM; stronger effect = higher value; submaximal glutamate (EC20) added with thallium
row,SMILES,z-score
1,CCOc1ccc(C(CC(=O)O)NC(=O)c2sc3ccccc3c2Cl)cc1 (centres undefined),-0.958
2,C=C(C)C(C)(C#CCN1CCCC1)OC(C)=O (centres undefined),-0.061
3,C=CC(=O)Nc1ccc(Br)cc1,0.0392
4,COc1ccc(Cn2cnc3sccc3c2=O)cc1,-0.167
5,CCCCCCOC(=O)C(C#N)c1nc2ccccc2nc1N1CCN(CC)CC1 (centres undefined),0.709
6,Cn1c(=O)c(NCCc2ccccc2)c2c3c(cccc31)C(=O)c1ccccc1-2,1.94
7,CC12CNCC(C)(CN(C(c3ccccc3)c3ccccc3)C1)C2,1.25
8,O=C(Nc1cc(C(F)(F)F)ccc1F)C1CCC1,0.411
9,COc1ccc(OC(=O)c2cc3ccccc3o2)cc1,0.125
10,O=c1cc(CO)occ1OCc1cccc(C(F)(F)F)c1,0.0103
11,COc1cccc(NC(=O)C2CCN(Cc3cnn(-c4ccccc4)c3-n3cccc3)CC2)c1,-0.463
12,COc1ccc(C(=O)NCc2cn3ccsc3n2)cc1OC,-0.547
13,Cc1cccc(C(=O)NC(=S)Nc2ccc(S(=O)(=O)N(C)c3ccccc3)cc2)c1,1.39
14,CS(=O)(=O)C1=NSC2=NC(=O)/C(=C\c3cccn3-c3ccc(Cl)cc3)C(=N)N21,-0.377
15,N#Cc1cccc(Oc2ccc(-c3cnc4ccccc4n3)cc2)c1C#N,0.258
16,COc1ccc(NC(=O)C2CCN(C(=O)c3cccs3)CC2)cc1,0.195
17,S=C(NN=C1C2CC3CC(C2)CC1C3)Nc1ccccc1,11.7 (active)
18,CCOC(=O)C(C)Sc1nc(C2CC2)cc(C(F)(F)F)c1C#N (centres undefined),1.1
19,COc1ccc2nc(NC(=O)c3cccc(-c4cc5ccccc5oc4=O)c3)sc2c1,0.372
20,CC(C)(C)NC(=O)C(=O)NNC(=O)COc1ccccc1,0.182
21,COC(=O)c1ccccc1NC(=S)NC(=O)C1CC1,-0.189
22,O=C(CN1CCCC1)NC12CC3CC(CC(C3)C1)C2,-0.0651

row,SMILES,z-score
1,Cc1cc(C(=O)NNC(=S)NC(C)c2ccccc2)cs1 (centres undefined),-0.281
2,CC1(C)Cc2cccc(OCC(=O)Nc3cccnc3)c2O1,0.958
3,CCCc1cc(=O)[nH]c(SCC(=O)NC(=O)OCC)n1,-0.0127
4,Cc1ccc(CSc2nnc(-c3ccc(S(=O)(=O)N4CCCC4)cc3)o2)cc1,1.62
5,CN1/C(=C\C(=S)NC(=O)c2ccc([N+](=O)[O-])cc2)C(C)(C)c2ccccc21,0.213
6,CC(C)Oc1cccc(C(=O)NC(=S)Nc2cccc(NC(=O)c3ccccc3Cl)c2)c1,-0.41
7,CCC(=O)NC(=S)NNC(=O)c1ccc(OC)cc1,-0.0696
8,CC(=O)N/C(=C/c1ccc(OS(=O)(=O)c2ccc(C)cc2)cc1)C(=O)NCCO,-0.101
9,O=C(CSc1cnc2ccccc2n1)NC1CCCC1,-0.494
10,C=C1C2(C(=O)Nc3ccc(SC(F)F)cc3)CCC(C2)C1(C)C (centres undefined),0.546
11,CCc1nc(C)cn1S(=O)(=O)c1cc(C)c(OC)cc1C,0.289
12,CNC(=S)N/N=C(\C)c1ccc(Cl)s1,3.13 (active)
13,C#CCn1cc(/C=N/NC(=O)c2cc3ccccc3o2)c2ccccc21,-0.24
14,Cc1cccc2c(=O)cc(C)n(CC(=O)N3CCCCC3)c12,3.39 (active)
15,Cc1ccc(C)c(NS(=O)(=O)c2c(C)ccc3nsnc23)c1,-0.891
16,COc1ccc(CNCCC(c2ccc(F)cc2)c2ccc(OC)cc2)cc1 (centres undefined),3.72 (active)
17,CCCS(=O)(=O)N1CCC(C(=O)N2CCCC2)CC1,-1.16
18,Cc1ccccc1C(=O)NC(=S)Nc1ccc(Oc2ccc(Cl)cc2)cc1,2.74
19,Cc1cc(OCCN2CCCCC2)nc2ccccc12,0.234
20,O=C(NC(=S)NC1CCCCCC1)c1cncc(Br)c1,6.87 (active)
21,Cc1ccccc1NC(=O)/C(C#N)=C\c1cccnc1,-0.183
22,COc1cc(NC(=O)COc2cccc(OC)c2)cc(OC)c1,0.638

row,SMILES,z-score
1,O=C(NNC(=O)C1COc2ccccc2O1)c1ccccc1 (centres undefined),0.0265
2,CCN(C(=O)CSc1ncccc1C(=O)OC(C)C)c1cccc(C)c1,-0.441
3,O=C(CC12CC3CC(CC(C3)C1)C2)NCC(=O)OCc1cc(=O)oc2ccc3ccccc3c12,-0.205
4,CCOC(=O)c1ccccc1NC(=O)c1cn(-c2ccc(OC)cc2)c(=O)c2ccccc12,-0.291
5,CCOC(=O)c1c(NC=O)sc2c1CCC2,-0.85
6,Cc1ccc(OCc2nn3c(-c4ccco4)nnc3s2)cc1,-1.14
7,COC(=O)c1ccc(Oc2nc3c(c(=O)n(C)c(=O)n3C)n2CCC(C)C)cc1,1.63
8,CC(C)n1c(-c2ccc(C(C)(C)C)cc2)n[nH]c1=S,8.21 (active)
9,O=C(NOC(=O)c1ccccc1Cl)c1cccs1,-0.383
10,CCOc1ccc2c(c1)C(C)=CC(C)(C)N2C(=O)Nc1ccccc1F,-0.0976
11,Cc1cccc(N(CC(=O)Nc2ccc(F)cc2)S(C)(=O)=O)c1,0.171
12,CC(=O)N1CCN(c2ccc(NCc3ccc(F)cc3)cc2)CC1,0.0515
13,CCOc1ccccc1NC(=O)CN(C)S(=O)(=O)c1cccc2nsnc12,-0.173
14,COc1ccc(NC(=O)CN2C(=O)C(C)Oc3ccccc32)cc1 (centres undefined),-0.12
15,O=C(CC1C(=O)N(c2ccccc2)C(=S)N1c1ccccc1)c1ccccc1 (centres undefined),0.466
16,CC(=O)Nc1nc2ccccc2n1CCN(C)C,-0.911
17,N/C(Cc1cccs1)=N\OC(=O)COc1ccccc1Cl,-2.93
18,CC(C)c1ccccc1NC(=O)COC(=O)/C=C/c1cccc([N+](=O)[O-])c1,5.9 (active)
19,O=C(COC(=O)c1cnccn1)c1ccc2ccccc2c1,0.118
20,COCCN(C(=O)Cc1cccs1)C(C(=O)NCc1ccc(OC)cc1)c1ccc(OC)cc1 (centres undefined),-0.202
21,Cc1nc(NCCc2ccc(F)cc2)c(C#N)c(C)c1[N+](=O)[O-],-0.205
22,N#Cc1c(-n2cccc2/C=N/O)sc2c1CCCC2,-0.27

row,SMILES,z-score
1,CCOc1ccc(OCC)c(NC(=O)C2CCN(S(=O)(=O)c3cccc4nonc34)CC2)c1,0.0264
2,CC(C)CCn1c(Cl)nc2c1c(=O)n(C)c(=O)n2C,2.04
3,COc1cc2c(=O)n(CCCN3CCOCC3)c(=S)[nH]c2c(OC)c1OC,2.07
4,O=C(NC1CCCCC1)N(Cc1nc2ccccc2c(=O)[nH]1)C1CCCC1,0.129
5,COc1ccc2nc(C)cc(SCC(=O)N/N=C/c3ccccc3)c2c1,0.834
6,CCn1c(NC(=O)Nc2cccc(C)c2C)cc2sccc21,3.12 (active)
7,O=C(CCC(=O)OCC(=O)c1ccc(Cl)cc1Cl)Nc1cccc2cccnc12,0.0344
8,CCOC(=O)c1c(NC(=O)c2ccc(C)cc2)sc2c1CC(C)(C)OC2,-0.222
9,Cc1sc2ncnc(SC(C)C(=O)N3c4ccccc4Sc4ccccc43)c2c1C (centres undefined),2.19
10,Cc1ccc(C(=O)CSc2nnc(-c3ccccc3)o2)cc1,0.068
11,O=C(CN1CCOCC1)Nc1ccc(Oc2ccc(NC(=O)CN3CCOCC3)cc2)cc1,-0.278
12,CC(C)c1ccc2occ(-c3nn[nH]n3)c(=O)c2c1,3.29 (active)
13,S=c1[nH]nc(-c2ccncc2)n1Cc1ccco1,-0.198
14,COC(=O)Nc1nnc(Cc2ccccc2)s1,-0.412
15,COc1cccc(NC(=O)CC2COc3ccccc3O2)c1 (centres undefined),5.36 (active)
16,Cc1ccc(S(=O)(=O)c2nc(C(C)(C)C)oc2N2CCOCC2)cc1,-0.0758
17,CCSc1nc2ccccc2c(=O)n1OCC(=O)OC,-0.148
18,CCCn1c(=N)n(CCOc2ccc(OC)cc2)c2ccccc21,3.04 (active)
19,CCN1CCN(c2cc(C)c3cc(NC(=O)c4ccncc4)ccc3n2)CC1,1.22
20,O=C(NCC1CCCO1)C(c1cccs1)N(Cc1ccccc1Cl)C(=O)c1ccc(-c2ccccc2)[nH]1 (centres undefined),2.14
21,CCOC(=O)c1sc(Nc2nc3c(F)cccc3s2)cc1C,0.23
22,O=[N+]([O-])c1cnccc1Nc1cccc(F)c1,0.28

row,SMILES,z-score
1,CCCN(CCC)C1=N/C(=C\c2ccco2)C(=O)N1c1ccccc1,-0.536
2,Cn1c(C(=O)NCCCN2CCCC2=O)cc2c(=O)n(C)c3ccccc3c21,-0.963
3,CSc1nnc(CSc2cc(C)nc(N(C)C)n2)o1,-0.325
4,CCN1CCN(c2ncnc3c2cnn3-c2ccccc2)CC1,0.0325
5,O=C(Nc1ccc2oc(-c3ccncc3)nc2c1)c1c(F)c(F)c(F)c(F)c1F,3.39 (active)
6,O=C(NC(=S)Nc1nc2ccccc2s1)c1cccs1,11.7 (active)
7,CN(c1ccccc1C(=O)Nc1cccc(Cl)c1Cl)S(C)(=O)=O,0.0249
8,CCOC(=O)c1c(C)[nH]c(C(=O)COC(=O)CNC(=O)c2ccc(Cl)cc2Cl)c1C,-0.202
9,COC(=O)c1c(NC(=O)CSc2nnnn2-c2ccccc2)sc2c1CCC(C)C2 (centres undefined),-0.121
10,O=C(NNS(=O)(=O)c1cc(Cl)cc(Cl)c1)c1sccc1-n1cccc1,1.93
11,O=c1c2cc3c(cc2[nH]c(=S)n1Cc1ccco1)OCO3,2.77
12,C=CCSc1nc2sc3c(c2c(=O)n1CC)CCc1ccccc1-3,2.62
13,CCOc1cc(C2NN=C(c3ccc(C)cc3)S2)ccc1O (centres undefined),8.33 (active)
14,O=C1CC(c2ccccc2)CN1S(=O)(=O)c1ccccc1 (centres undefined),0.00794
15,O=C(N/N=C/c1ccco1)c1cc([N+](=O)[O-])cc([N+](=O)[O-])c1,0.778
16,O=S(=O)(Nc1ccc(Cc2ccncc2)cc1)c1cccs1,-0.0895
17,O=C(c1cc(Cl)ccc1[N+](=O)[O-])n1cnc2ccccc21,-0.721
18,COC(=O)Nc1sc(C(=O)N(C)C)c(C)c1C(=O)OC,0.175
19,CSc1nnc2n(Cc3ccccc3)c(=O)c3c4c(sc3n12)COC(C(C)C)C4 (centres undefined),-0.311
20,COc1cc2c(cc1NC(=O)Nc1ccc(C)cc1)oc1ccccc12,-0.398
21,COc1ccc(CNC(=O)C(NC(C)=O)C(=O)Nc2ccc(OC)cc2)cc1 (centres undefined),-0.149
